The values that follow come from PubChem BioAssay (Tox21).

Each structure is given as a SMILES string. A number with no mark means an inactive call. Inconclusive results are not listed. The source made the active and inactive calls. Unless noted, calls come from the whole dose curve; as a rule, active = well fitted curve in the direction sought with a large enough effect in the repeat runs; inconclusive = weak or mixed curves; inactive = no such curve, though single readings can be large; an effect the other way counts as inactive or inconclusive.

The nature of test [1]: qHTS assay to identify small molecule agonists of H2AX (AID 1224845; active = well fitted activation curve with a large enough effect in the signal ratio in the repeat runs, not every such curve was filed as active; the % refers to the signal ratio). The method in brief: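 Wild-type CHO-K1 cells plated overnight, then exposed 3 hr at 37C to compounds at 15 concentrations (0.76% DMSO). Lysed, then HTRF anti-pH2AX(S139)-cryptate/anti-H2AX-d2 detection after 24 hr at room temperature; emissions 665 and 620 nm.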
Test [2] in a line: qHTS assay to identify small molecule agonists of the hypoxia (HIF-1) signaling pathway (AID 1224846; active = well fitted activation curve with a large enough effect in the signal ratio in the repeat runs, not every such curve was filed as active; the % refers to the signal ratio). The method in brief:
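Reporter induction in HRE-bla ME-180 cells is taken as agonism: cells sit 5 hrs after plating, receive compounds or DMSO only, incubate 17 hrs at 37C under 5% CO2, and are loaded with CCF4-AM for beta-lactamase FRET measurement.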
On the technique in general: qHTS replaces the single test concentration by a dilution series.

A short description of test [3]: qHTS assay to identify small molecule agonists of H2AX - cell viability counter screen (AID 1224847; calls by dose curve; note: nearly all actives have a fitted effect of over 30% in size; note: potency is the fitted concentration of half-maximal effect; for activity change, negative = cytotoxicity: top concentration of the series differs between compounds). The method in brief:
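Wild-type CHO-K1 cells (10% FBS medium) were plated overnight at 37C, exposed to compounds at 15 concentrations for 3 hr at 37C (0.76% DMSO final), and viability was read as CellTiter-Glo luminescence after 30 min at room temperature.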

Test [4] in a line: qHTS assay to identify small molecule agonists of the estrogen related receptor (ERR) signaling pathway from Tox21 library (AID 1224849; calls by dose curve; note: nearly all actives have a fitted effect of over 15% in size). Particulars: ERR reporter cell line, ONE-Glo luciferase, 18 h; at 92.4 µM (top of the series) unless noted. The method in brief: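 Tox21 compounds tested for ERR agonism in an NTP reporter cell line: 18 h treatment at 37 C, then ONE-Glo luminescence.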

A short description of test [5]: qHTS RealTime-Glo MT Cell Viability Assay in HEK293 cells - 32 hour (AID 1224868). Note: top concentration of the series differs between compounds; nearly all actives have a fitted effect of over 50% in size. The method in brief: (§1)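 Quantitative high-throughput screen of the Tox21 10K library in HEK293: cells and RealTime-Glo reagents plated together, compound added at 5 h, luminescence monitored through 40 h at 37 C.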
Test [6] is described as follows: A CellTox Green Cytotoxicity Assay to monitor cytotoxicity in HEK293 cells - 0 hour (AID 1224869). Note: nearly all actives have a fitted effect of over 50% in size. The method in brief:
(§2)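 Tox21 screen in HEK293: membrane-impermeant cyanine dye fluoresces on binding dead-cell DNA; compound pinned 5 h post-seeding, plates held at 37 C, signal read repeatedly through 40 h.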

Test [7] is described as follows: qHTS RealTime-Glo MT Cell Viability Assay in HepG2 cells - 40 hour (AID 1224870). Note: nearly all actives have a fitted effect of over 50% in size. The method in brief:
(§3)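 HepG2 cells mixed with RealTime-Glo MT reagents (NanoLuc plus cell-permeant prosubstrate) were seeded at 600 cells/well, incubated 5 h at 37 C/5% CO2, then pinned with compounds in DMSO; nonlytic luminescence tracked viability during 40 h treatment.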

A short description of test [8]: A CellTox Green Cytotoxicity Assay to monitor cytotoxicity in HEK293 cells - 40 hour (AID 1224871). Note: nearly all actives have a fitted effect of over 45% in size. The method in brief: as §2
A short description of test [9]: qHTS RealTime-Glo MT Cell Viability Assay in HEK293 cells - 16 hour (AID 1224872). Note: top concentration of the series differs between compounds; nearly all actives have a fitted effect of over 50% in size. The method in brief: as §1
Test [10] can be described thus: qHTS RealTime-Glo MT Cell Viability Assay in HepG2 cells - 8 hour (AID 1224873). Note: nearly all actives have a fitted effect of over 55% in size. The method in brief: as §3
A short description of test [11]: qHTS RealTime-Glo MT Cell Viability Assay in HEK293 cells - 40 hour (AID 1224874). Note: nearly all actives have a fitted effect of over 50% in size. Particulars: RealTime-Glo luminescence; max response: hits give low values. The method in brief: (§4)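 HEK293 + NanoLuc + prosubstrate, 600 cells/well; 5 h, 37 C/5% CO2; compound 23 nL in DMSO by pintool; 37 C; luminescence read at 0, 8, 16, 24, 32 and 40 h time points.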
Test [12] is described as follows: A CellTox Green Cytotoxicity Assay to monitor cytotoxicity in HEK293 cells - 24 hour (AID 1224875). Note: nearly all actives have a fitted effect of over 45% in size. The method in brief:
as §2

The nature of test [13]: A CellTox Green Cytotoxicity Assay to monitor cytotoxicity in HepG2 cells - 16 hour (AID 1224876). Note: nearly all actives have a fitted effect of over 45% in size. The method in brief:
(§5)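 Measurements at 0, 8, 16, 24, 32 and 40 h of treatment captured CellTox Green fluorescence in HepG2 cells that had been co-plated with reagent and preincubated 5 h at 37 C/5% CO2.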

A short description of test [14]: qHTS RealTime-Glo MT Cell Viability Assay in HepG2 cells - 32 hour (AID 1224877). Note: nearly all actives have a fitted effect of over 55% in size. The method in brief:
(§6)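 Compound treatment began 5 h after plating HepG2 cells (600/well) with NanoLuc luciferase and prosubstrate. Plates stayed at 37 C for 40 h; luminescence was captured at six time points, 0 h through 40 h.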

Test [15] is described as follows: A CellTox Green Cytotoxicity Assay to monitor cytotoxicity in HepG2 cells - 24 hour (AID 1224878). Note: nearly all actives have a fitted effect of over 45% in size. The method in brief: as §5
Test [16] can be described thus: A CellTox Green Cytotoxicity Assay to monitor cytotoxicity in HepG2 cells - 40 hour (AID 1224879). Note: nearly all actives have a fitted effect of over 40% in size. The method in brief:
as §5

Test [17] is described as follows: qHTS RealTime-Glo MT Cell Viability Assay in HEK293 cells - 0 hour (AID 1224880). The method in brief:
as §4

Test [18] in a line: A CellTox Green Cytotoxicity Assay to monitor cytotoxicity in HEK293 cells - 32 hour (AID 1224881). Note: nearly all actives have a fitted effect of over 40% in size. The method in brief:
as §2

The nature of test [19]: qHTS RealTime-Glo MT Cell Viability Assay in HepG2 cells - 24 hour (AID 1224867). Note: nearly all actives have a fitted effect of over 50% in size. The method in brief:
as §6
% is set by controls: 0 for no effect and ±100 for the full control effect.

Turning to `CN1CCN(C2=Nc3ccccc3Sc3ccc(Cl)cc32)CC1`, the Potency entry in [1], in test [3], in test [5], in test [6], in test [7] and in [8] was “inactive” in each case. Moreover, the Potency result in test [9], in [10], in test [12], in test [13], in [14] and in test [15] was “inactive” in each case. For the same compound, the Potency result in test [16], in test [17] and in test [18] was “inactive” throughout. In test [2], the result was inactive. Further, the activity change, positive = activation in [4] is 1.89% [at 42.5 µM]. Also, the max response in test [11] is -9.09%.
In the case of `CCCCCCCCCCCCCCCCCBr`, the activation (H2AX phosphorylation) in [1] is -1.13% [at 31.6 µM]. Moreover, in [2], the activation is -0.885% [at 15.8 µM]. Also, the activity change, negative = cytotoxicity in test [3] is 1.9% [at 31.6 µM]; in test [19] it was 0.544% [at 15.8 µM]; in test [9] it was -1.86% [at 15.8 µM]. For the same compound, the activity change, negative = cytotoxic in test [5] was 6.52% [at 15.8 µM]; in test [7] it was 11.3% [at 15.8 µM]; in [14], 4.28% [at 15.8 µM]. In addition, the cytotoxicity in test [6] is -0.244% [at 15.8 µM]; in test [15] it was -11% [at 15.8 µM]. Also, the cytotoxicity increase in test [8] is -9.92% [at 15.8 µM]; in test [13], -9.75% [at 15.8 µM]; in test [16] it was -11.7% [at 15.8 µM]; in [18] it was -9.33% [at 15.8 µM]. In test [10], the viability change, negative = cytotoxic is -6.16% [at 15.8 µM]. Also, the max response in test [11] is 3.16%. In addition, the activity change in [12] was -8.25% [at 15.8 µM, hits give high values].
Regarding `COc1ccccc1OC(=O)Oc1ccccc1OC`, the Potency entry in test [1], in test [3], in test [19], in test [5], in [6] and in test [7] was “inactive” each time. Also, the Potency result in test [8], in test [9], in test [10], in test [12], in [13] and in [14] was “inactive” throughout. Further, the Potency entry in [15], in test [16] and in test [18] was “inactive” throughout. Moreover, the result in [2] was inactive. The max response in [11] was 1.1%.
Take `C[Si](C)O[Si](C)(C)O[Si](C)(C)O[Si](C)C`: the Potency entry in test [1], in [3], in test [19], in test [5], in test [6] and in [7] was “inactive” each time. Further, the Potency result in [8], in test [9], in [10], in test [12], in test [13] and in test [14] was “inactive” in each case. Besides, the Potency entry in test [15], in test [16] and in test [18] was “inactive” in each case. Further, the outcome in [2] was inactive. Besides, the max response in [11] is 7.78%.
For `O=C1c2cccc(O)c2C(=O)c2c(O)cc(CO)cc21`, the Potency result in test [1], in [3], in [19], in [6], in test [7] and in [8] was “inactive” throughout. The Potency entry in test [10], in test [12], in [13], in [14], in [15] and in test [16] was “inactive” throughout. The Potency result in test [17] is “inactive”. Further, in [2], the compound was called inactive. Besides, in test [4], the activity change, positive = activation was -22.2%. Moreover, in test [11], the max response is 29.8%.
Regarding `Cc1ncsc1CCO`, the Potency result in test [1], in test [3], in test [19], in [5], in test [6] and in test [7] was “inactive” throughout. Also, the Potency entry in test [8], in test [9], in test [10], in test [12], in [13] and in test [14] was “inactive” in each case. For the same compound, the Potency entry in test [15], in [16], in test [17] and in test [18] was “inactive” each time. For the same compound, the call in test [2] was inactive. Besides, in test [11], the max response was 14.2%.
Regarding `CC(CN)CCCN` (stereo not given), the Potency result in test [1], in [5], in test [6], in test [7], in [8] and in [9] was “inactive” each time. The Potency result in [10], in test [12], in test [13], in test [14], in test [15] and in test [17] was “inactive” in each case. Besides, the Potency result in test [18] was “inactive”. Besides, the call in test [2] was inactive. In addition, the Potency in [3] is 357 nM (active). In test [4], the activity change, positive = activation is -0.964%. The max response in test [11] was 1.48%.
